Out of some 5,500 compounds screened, about 2,000 (36%) were called active. Inconclusive results (about 18%) are left out. No stated cut-off is given here; in the data, active means normalized growth mostly below about 0.91 (no sharp cut-off); inconclusive means no clear call, values can overlap the other calls; inactive means mostly above about 0.92. The list shows a part of the results.
Assay: chemical genetic growth profiling, strain panel (AID 1159580);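 further: tested at 20 µM; growth read once vehicle control cultures reached saturation at 30 °C; 1 = growth at the plate median or of vehicle wells; lower values mean less growth of the strain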
Conditions: growth OD

Measured: normalized growth

O=C(N[C@@H](CO)[C@H](O)c1ccc([N+](=O)[O-])cc1)C(Cl)Cl
inactive: S. cerevisiae deletion strains, locus YJR075W, strain HOC1, hits give low values 1.02 | S. cerevisiae deletion strains, locus YKL009W, strain mrt4, hits give low values 1.01 | S. cerevisiae deletion strains, locus YKL068W, hits give low values 1 | S. cerevisiae deletion strains, locus YKL085W, strain MDH1 (second series), hits give low values 1 | S. cerevisiae deletion strains, locus YKL085W, strain MDH1, hits give low values 1 | S. cerevisiae deletion strains, locus YKL160W, strain elf1, hits give low values 1.04 | S. cerevisiae deletion strains, locus YKL190W, strain CNB1, hits give low values 1 | S. cerevisiae deletion strains, locus YKR001C, strain vps1, hits give low values 1 | S. cerevisiae deletion strains, locus YKR026C, strain gcn3, hits give low values 1.04 | S. cerevisiae deletion strains, locus YKR091W, strain srl3, hits give low values 0.999 | S. cerevisiae deletion strains, locus YLL001W, strain dnm1, hits give low values 1.01 | S. cerevisiae deletion strains, locus YLL026W, hits give low values 0.998 | S. cerevisiae deletion strains, locus YLL041C, strain sdh2, hits give low values 1.01 | S. cerevisiae deletion strains, locus YLR027C, strain aat2, hits give low values 1.02 | S. cerevisiae deletion strains, locus YLR039C, strain RIC1, hits give low values 1.01 | S. cerevisiae deletion strains, locus YLR058C, strain SHM2, hits give low values 1 | S. cerevisiae deletion strains, locus YLR102C, strain apc9, hits give low values 1.01 | S. cerevisiae deletion strains, locus YLR113W, strain HOG1, hits give low values 0.972 | S. cerevisiae deletion strains, locus YLR221C, strain rsa3, hits give low values 1.02 | S. cerevisiae deletion strains, locus YLR258W, strain gsy2, hits give low values 1.01 | S. cerevisiae deletion strains, locus YLR262C, strain YPT6 (second series), hits give low values 1.01 | S. cerevisiae deletion strains, locus YLR262C, strain YPT6, hits give low values 1.03 | S. cerevisiae deletion strains, locus YLR268W, strain sec22, hits give low values 1.05 | S. cerevisiae deletion strains, locus YLR320W, strain mms22, hits give low values 1 | S. cerevisiae deletion strains, locus YLR330W, strain CHS5, hits give low values 0.999 | S. cerevisiae deletion strains, locus YLR342W, strain FKS1 (second series), hits give low values 1.01 | S. cerevisiae deletion strains, locus YLR342W, strain FKS1, hits give low values 1.01 | S. cerevisiae deletion strains, locus YLR357W, strain rsc2, hits give low values 1.08 | S. cerevisiae deletion strains, locus YLR370C, strain arc18, hits give low values 1.02 | S. cerevisiae deletion strains, locus YLR371W, strain rom2, hits give low values 1.02 | S. cerevisiae deletion strains, locus YLR384C, strain iki3, hits give low values 1.02 | S. cerevisiae deletion strains, locus YLR418C, strain cdc73, hits give low values 1.01 | S. cerevisiae deletion strains, locus YML016C, strain PPZ1, hits give low values 1 | S. cerevisiae deletion strains, locus YML032C, strain rad52, hits give low values 1.03 | S. cerevisiae deletion strains, locus YML120C, strain ndi1, hits give low values 1 | S. cerevisiae deletion strains, locus YML124C, strain tub3, hits give low values 1 | S. cerevisiae deletion strains, locus YMR058W, strain fet3, hits give low values 1.01 | S. cerevisiae deletion strains, locus YMR078C, strain ctf18, hits give low values 1.01 | S. cerevisiae deletion strains, locus YMR125W, strain sto1, hits give low values 1.02 | S. cerevisiae deletion strains, locus YMR129W, hits give low values 1.02 | S. cerevisiae deletion strains, locus YMR205C, strain PFK2, hits give low values 1 | S. cerevisiae deletion strains, locus YMR223W, strain ubp8, hits give low values 0.974 | S. cerevisiae deletion strains, locus YMR231W, strain pep5, hits give low values 1.02 | S. cerevisiae deletion strains, locus YMR263W, strain SAP30, hits give low values 1.02 | S. cerevisiae deletion strains, locus YMR307W, strain GAS1, hits give low values 0.986 | S. cerevisiae deletion strains, locus YNL067W, strain RPL9B, hits give low values 1.03 | S. cerevisiae deletion strains, locus YNL071W, strain lat1, hits give low values 1.02 | S. cerevisiae deletion strains, locus YNL128W, strain TEP1, hits give low values 1.01 | S. cerevisiae deletion strains, locus YNL153C, strain GIM3, hits give low values 1.03 | S. cerevisiae deletion strains, locus YNL183C, strain NPR1, hits give low values 0.921 | S. cerevisiae deletion strains, locus YNL209W, strain ssb2, hits give low values 1.03 | S. cerevisiae deletion strains, locus YNL233W, strain BNI4, hits give low values 1.02 | S. cerevisiae deletion strains, locus YNL248C, strain rpa49, hits give low values 1.04 | S. cerevisiae deletion strains, locus YNL250W, strain rad50, hits give low values 1 | S. cerevisiae deletion strains, locus YNL271C, strain bni1, hits give low values 1.01 | S. cerevisiae deletion strains, locus YNL298W, strain CLA4, hits give low values 1.02 | S. cerevisiae deletion strains, locus YNL307C, strain MCK1, hits give low values 1.01 | S. cerevisiae deletion strains, locus YNL322C, strain KRE1 (second series), hits give low values 1.04 | S. cerevisiae deletion strains, locus YNL322C, strain KRE1, hits give low values 0.999 | S. cerevisiae deletion strains, locus YNR049C, strain mso1, hits give low values 1.01 | S. cerevisiae deletion strains, locus YNR052C, strain pop2, hits give low values 1.01 | S. cerevisiae deletion strains, locus YOL006C, strain TOP1, hits give low values 1.1 | S. cerevisiae deletion strains, locus YOL012C, strain htz1 1.24 | S. cerevisiae deletion strains, locus YOL147C, strain pex11, hits give low values 1.03 | S. cerevisiae deletion strains, locus YOR001W, strain rrp6, hits give low values 1.02 | S. cerevisiae deletion strains, locus YOR061W, strain CKA2, hits give low values 1.01 | S. cerevisiae deletion strains, locus YOR069W, strain VPS5, hits give low values 1 | S. cerevisiae deletion strains, locus YOR070C, strain gyp1, hits give low values 1 | S. cerevisiae deletion strains, locus YOR080W, strain dia2, hits give low values 1.02 | S. cerevisiae deletion strains, locus YOR083W, strain WHI5, hits give low values 0.984 | S. cerevisiae deletion strains, locus YOR106W, strain vam3, hits give low values 1.02 | S. cerevisiae deletion strains, locus YOR136W, strain idh2, hits give low values 0.998 | S. cerevisiae deletion strains, locus YOR144C, strain elg1, hits give low values 1.01 | S. cerevisiae deletion strains, locus YOR184W, strain ser1, hits give low values 1 | S. cerevisiae deletion strains, locus YOR231W, strain MKK1, hits give low values 0.956 | S. cerevisiae deletion strains, locus YOR265W, strain rbl2, hits give low values 1.02 | S. cerevisiae deletion strains, locus YOR270C, strain vph1, hits give low values 1.07 | S. cerevisiae deletion strains, locus YOR290C, strain snf2, hits give low values 1.02 | S. cerevisiae deletion strains, locus YOR316C, strain cot1, hits give low values 1.01 | S. cerevisiae deletion strains, locus YPL051W, strain arl3, hits give low values 1.02 | S. cerevisiae deletion strains, locus YPL055C, strain LGE1, hits give low values 0.986 | S. cerevisiae deletion strains, locus YPL078C, strain atp4, hits give low values 1.03 | S. cerevisiae deletion strains, locus YPL106C, strain sse1, hits give low values 1.01 | S. cerevisiae deletion strains, locus YPL240C, strain hsp82, hits give low values 1.01 | S. cerevisiae deletion strains, locus YPL241C, strain CIN2, hits give low values 1 | S. cerevisiae deletion strains, locus YPL256C, strain CLN2, hits give low values 0.955 | S. cerevisiae deletion strains, locus YPR119W, strain clb2, hits give low values 1 | S. cerevisiae deletion strains, locus YPR141C, strain kar3, hits give low values 0.995 | S. cerevisiae deletion strains, locus YPR163C, strain tif3, hits give low values 1.02 | S. cerevisiae deletion strains, locus YPR167C, strain met16, hits give low values 0.999 | S. cerevisiae deletion strains, strain wtn01, hits give low values 1.04 | S. cerevisiae strains, strain wild type, hits give low values 1

Source: PubChem BioAssay AID1159580 (chemical genetic matrix, 2015)
